Hits are enriched below; roughly 0.71% of the tested compounds scored in any of these assays.
TexasRed fluor: Total Fluorescence Counterscreen for Inhibitors of the Interaction of Thyroid Hormone Receptor and Steroid Receptor Coregulator 2; Potency, µM (series often up to 106 µM), without a hit: top-dose fluorescence change, negative = quenching; TRb/SRC2 Texas Red total fluorescence interference; AID 1479, 2009; 0.29% of 280,000 active; active = well fitted curve in either direction with a large enough effect; inconclusive = small, poorly fitted or top-dose-only effect; also: % is scaled to controls: 0 for no effect and ±100 for the full control effect
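Human TRb ligand-binding domain at 0.6 uM with 20 nM Texas Red SRC2 peptide in Tris buffer containing 1 uM T3 and 5% DMSO, incubated with compound 5 h at ambient temperature. Total fluorescence (555/632 nm) calculated as parallel + 2 × perpendicular.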
BLM helicase inh: qHTS Assay for Inhibitors of Bloom's syndrome helicase (BLM). RecQ-like DNA helicase BLM (Homo sapiens), P54132. recombinant BLM DNA unwinding, fluorescence dequenching. Potency, µM (titrated, usually from 56.1 µM), for the others: top-dose activity change, negative = inhibition, usual class: inhibitors. 0.2% of 350,000 active;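 also: plate controls were vehicle for no effect and no enzyme for full effect; nearly all actives have a fitted effect of over 35% in size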
TRb SRC2 PPI: qHTS for Inhibitors of the Interaction of Thyroid Hormone Receptor and Steroid Receptor Coregulator 2; Thyroid hormone receptor beta (Homo sapiens), P10828; TRbeta-SRC2 peptide binding, fluorescence polarization; receptor liganded with 1 µM T3; Potency, µM (titrated, usually from 106 µM), for the others: top-dose activity change, negative = inhibition, usual class: inhibitors; 0.065% of 280,000 active; AID 1469, 2008;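 also: plate controls were bound peptide for no effect and peptide without receptor for full effect; nearly all actives have a fitted effect of over 50% in size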
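Human TRb LBD (0.6 uM) plus Texas Red-labeled SRC2 peptide (20 nM), 1uM T3, 5% DMSO, 5 hr at ambient temperature. Decreased polarization (555/632 nm) flags inhibition; data normalized to free and bound peptide controls.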
ERG-DNA inh: qHTS for Small Molecule Inhibitors of the ERG Ets/DNA interaction; Transcriptional regulator ERG (Homo sapiens), P11308; fluorescence polarization, His-ERG Ets domain / labelled DNA; Potency, µM (titrated, usually from 76.9 µM), for the others: at the highest dose FP activity, negative = inhibition, actives largely listed as inhibitors; 0.028% of 370,000 active; AID 624246, 2012; active = well fitted inhibition curve with a large enough effect in the polarisation, with a control signal flat; inconclusive = small, poorly fitted or top-dose-only effect, or effect the other way, or a change in a side signal; inactive = no such curve, though single readings can be large or run the other way; the % refers to the polarisation;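 also: polarization taken with two DNA probes labelled with fluorescein and Texas red; % of control where 0% means no effect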
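His-tagged ERG Ets domain (1 uM in the protein solution; 300mM KCl, 50mM Tris-HCl, 1mM EDTA, 1mM DTT, pH 7.5) received compound, then a probe mix of 5 nM fluorescein-DNA and 100nM Texas-615-DNA. Fluorescence polarization was read for both dyes.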
GoLoco inh red: qHTS Assay for Inhibitors of RGS12 GoLoco Motif Activity (Red Fluorophore); Guanine nucleotide-binding protein G(i) subunit alpha-1 (Homo sapiens), P63096; Gai1:RGS12 GoLoco peptide FP, rhodamine, 10 min; Potency, µM (highest dose often 61.6 µM), for the others: at the top dose activity, negative = inhibition, hits mostly inhibitors; 0.44% of 230,000 active; active = well fitted inhibition curve with a large enough effect, not every such curve was filed as active; inactive = no such curve, though single readings can be large or run the other way; also: % is scaled to controls: 0 for no effect and ±100 for the full control effect; nearly all actives have a fitted effect of over 30% in size
RECQ1 inh-1: qHTS Assay for Inhibitors of RecQ-Like Dna Helicase 1 (RECQ1) | 0.54% of 240,000 active | Potency, µM (titrated, usually from 57.3 µM), for inactives: at the top dose activity, negative = inhibition, hits mostly inhibitors | AID 2549, 2010 | ATP-dependent DNA helicase Q1 (Homo sapiens), P46063 | RECQ1 DNA unwinding, red fluorescence kinetic read;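 also: plate controls were vehicle for no effect and no enzyme for full effect; nearly all actives have a fitted effect of over 30% in size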
Target sequence (P46063 whole entry, looked up): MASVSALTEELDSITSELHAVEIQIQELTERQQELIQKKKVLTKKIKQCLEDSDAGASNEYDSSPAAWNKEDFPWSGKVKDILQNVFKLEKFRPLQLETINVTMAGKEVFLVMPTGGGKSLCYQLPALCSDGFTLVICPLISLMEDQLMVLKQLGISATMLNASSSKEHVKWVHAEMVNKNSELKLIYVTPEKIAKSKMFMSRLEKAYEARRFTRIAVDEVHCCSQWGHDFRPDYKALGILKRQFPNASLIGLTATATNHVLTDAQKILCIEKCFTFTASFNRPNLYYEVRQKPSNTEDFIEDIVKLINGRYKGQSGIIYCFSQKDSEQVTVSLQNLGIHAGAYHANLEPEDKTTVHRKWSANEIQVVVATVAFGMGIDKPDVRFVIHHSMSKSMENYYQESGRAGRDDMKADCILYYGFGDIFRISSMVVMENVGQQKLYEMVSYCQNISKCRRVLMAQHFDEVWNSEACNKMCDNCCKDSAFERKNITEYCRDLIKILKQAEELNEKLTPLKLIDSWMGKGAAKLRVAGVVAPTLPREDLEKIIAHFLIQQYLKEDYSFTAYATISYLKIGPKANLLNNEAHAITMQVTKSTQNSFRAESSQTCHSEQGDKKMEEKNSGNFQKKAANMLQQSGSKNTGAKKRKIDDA
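50 nM RECQ1T1 preincubated 15 min with compound in Tris pH 8.0 buffer with MgCl2, DTT, Tween-20 and 2.5 ug/ml poly(dI-dC); started with 200 nM TAMRA/BHQ-2 forked duplex and 2 mM ATP. Unwinding read as fluorescence (525/598 nm), two reads 2 h apart.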
RECQ1 inh conf: Confirmation qHTS Assay for Inhibitors of RecQ-Like Dna Helicase 1 (RECQ1) | shares compounds with RECQ1 inh-1 | RECQ1 helicase DNA unwinding, fluorescence | Potency, µM (series often up to 229 µM), for inactives: at the highest dose activity change, negative = inhibition, most hits filed as inhibitors | 28% of 610 active | AID 2708, 2010; also: % is scaled to controls: 0 for no effect and ±100 for the full control effect; nearly all actives have a fitted effect of over 45% in size
ADP FP counter: Counterscreen for RECQ1 Inhibitors: ADP Fluorescence Polarization Displacement Assay | shares compounds with RECQ1 inh-1 | ADP fluorescence polarization displacement counterscreen | Potency, µM (series often up to 228 µM), inactives show at the top dose activity change, negative = inhibition, usual class: inhibitors | 27% of 530 active | AID 2711, 2010; also: % is scaled to controls: 0 for no effect and ±100 for the full control effect; nearly all actives have a fitted effect of over 45% in size
RECQ1 inh-2: Confirmation qHTS Assay for Inhibitors of RecQ-Like Dna Helicase 1 (RECQ1) - Round 2 Cherry Picks; shares compounds with RECQ1 inh-1; recombinant RECQ1 DNA unwinding, red fluorescence; Potency, µM (top dose mostly 119 µM), inactives show at the top dose activity, negative = inhibition, usual class: inhibitors; 15% of 1,100 active; also: % is scaled to controls: 0 for no effect and ±100 for the full control effect; nearly all actives have a fitted effect of over 50% in size
Active calls of the source: *; i = inactive; u = inconclusive; x = not tested or not shown; [ ] = remark or other dose. Unless noted, calls follow the shape of the dose curve; as a rule, active = well fitted curve in the direction sought with a large enough effect; inconclusive = small, poorly fitted or top-dose-only effect, or another doubt; inactive = no such curve, though single readings can be large; an effect the other way counts as inactive or inconclusive. Potency is read from the fitted curve at half-maximal effect.

SMILES	TexasRed fluor	BLM helicase inh	TRb SRC2 PPI	ERG-DNA inh	GoLoco inh red	RECQ1 inh-1	RECQ1 inh-2	others
O=c1cc(CSc2ccc(Cl)cc2)[nH]c2[nH]n(-c3ccccc3)c(=O)c12	-13%	-16%	-9%	-3%	12%	u	-5%
COc1ccc(-n2c(=O)c(-c3cccs3)nc3cnc(N4CCNCC4)nc32)cc1	x	-21%	x	x	36%	u	-27%
O=C(NCc1ccc2c(c1)OCO2)C1CCCN(S(=O)(=O)c2cccnc2)C1 (configuration not stated)	0%	1%	2%	-4%	6%	u	-3%
COc1cc(/C=C2\SC(=S)N(NC(=O)c3ccncc3)C2=O)ccc1O	16%	-14%	23%	147%	268%	14µM*	x	RECQ1 inh conf=50µM*;ADP FP counter=79%[91.9 µM]
Cc1ccc(C(=O)c2c(C)oc3c2C(=O)C(=O)c2ccccc2-3)cc1	-7%	-7%	u	-1%	-5%	u	56µM*
CCCCNC(=O)Cn1c(=O)n(C)c2ccccc21	-2%	1%	6%	3%	1%	1%	x
COc1ccc(C(=O)NC(=S)Nc2ccc(N3CCCC3)cc2)cc1	0%	-2%	1%	-3%	8%	-9%	x
CC(C)C[C@H](NC(=O)[C@@H]1CCC(=O)N1)C(=O)N[C@@H](Cc1ccc(O)cc1)C(=O)N[C@@H](CCC(=O)O)C(=O)N[C@@H](CC(N)=O)C(=O)N[C@@H](CCCCN)C(=O)N1CCC[C@H]1C(=O)N[C@@H](CCCN=C(N)N)C(=O)N[C@@H](CCCN=C(N)N)C(=O)N1CCC[C@H]1C(=O)N[C@@H](Cc1ccc(O)cc1)C(=O)O	-2%	-5%	0%	x	x	-4%	x
COC1=C(OC)C(=O)c2ccccc2C1=O	-2%	x	1%	x	9%	-11%	x
O=C1/C(=C/c2ccc(O)c(O)c2)Oc2ccccc21	-25%	-28%	24%	x	x	u	45µM*
CC(C)(O)C#Cc1ccc(CN2CCCC(CO)(Cc3cccc(Cl)c3)C2)cc1 (configuration not stated)	-1%	-7%	7%	-1%	29%	u	-26%
CCC(/C=C1\Sc2ccc(OC)cc2N1CCO)=C\c1sc2ccc(OC)cc2[n+]1CCO	50µM*[fluorescent]	u	u	u	-190%	13µM*	45µM*
COc1ccc(N2CCN(CC(O)COc3ccc(C(C)C)c(C)c3)CC2)cc1 (configuration not stated)	-1%	-2%	8%	4%	x	x	x
O=C(c1ccc(Cl)cc1Cl)n1nnc2ccccc21	u	7%	-15%	x	x	-10%	x
Cc1nnc(NC(=O)CSc2nnc(-c3ccc(S(=O)(=O)N4CCCC4)cc3)n2C)s1	-1%	-6%	-1%	0%	1%	-1%	x	RECQ1 inh conf=-1%;ADP FP counter=13%
Cc1c(C(=O)N2CCCCCC2)c(S(=O)(=O)N(Cc2ccccc2)C(C)(C)C)c(C)n1C	-1%	-3%	-4%	-15%	x	x	x
CCOc1cc(C(N)=O)cc(Cl)c1OCc1ccccc1	0%	-11%	1%	-1%	11%	i	x
N=C1/C(=C/c2coc3ccccc3c2=O)C(=O)N=C2SC(c3ccco3)=NN12	u	u	u	23%	15%	28µM*	50µM*
COc1ccc(N(CC(C)C)S(=O)(=O)c2nnc(NC(=O)c3cccs3)s2)cc1	3%	-3%	-2%	-5%	x	x	x
CCc1nnc(NS(=O)(=O)c2ccc(NC(=S)NC(=O)/C=C/c3ccccc3)cc2)s1	-3%	-9%	12%	1%	-2%	u	u
COc1ccccc1NC(=O)Cc1noc(CSc2cccc[n+]2[O-])n1	-1%	-3%	-1%	-5%	2%	i	x
O=c1c2c(-c3ccco3)csc2nc(SCc2cn3cccnc3n2)n1-c1ccccc1	-6%	-11%	13%	-2%	9%	13µM*	-22%
Cc1ccccc1C(=O)NC1(C(F)(F)F)N=C(c2ccccc2)N(C2CCCCC2)C1=O (configuration not stated)	1%	-6%	-3%	-3%	x	x	x
Cc1nnc(NC(=O)CCSCCC(=O)Nc2nnc(C)s2)s1	0%	-27%	4%	-4%	7%	u	16µM*
Cc1cc(C(=O)CSc2nnc(-c3cccnc3)n2-c2ccccc2F)c(C)n1CC1CCCO1 (configuration not stated)	7%	-7%	-3%	-1%	18%	35µM*	-1%
SMILES	TexasRed fluor	BLM helicase inh	TRb SRC2 PPI	ERG-DNA inh	GoLoco inh red	RECQ1 inh-1	RECQ1 inh-2	others
C[C@H]1Cc2c(COc3ccccc3)nc3c(c2CO1)CN(S(=O)(=O)c1ccc(Cl)c2nonc12)CC3	-5%[11.2 µM]	-13%[12.4 µM]	-4%[11.2 µM]	x	-3%[14.2 µM]	6%[11.5 µM]	x
Cc1cc(CCC(=O)O)c(C)cc1CCC(=O)O	-1%	1%	-2%	-15%	-5%	-1%	x
CCOC(=O)CSc1nc2ccc(NC(=O)COc3ccccc3C)cc2s1	10%	0%	6%	-1%	x	x	x
OCc1cccc(Oc2ccccc2)c1	-2%[201 µM]	x	3%[201 µM]	x	x	x	x
CC(C)OC(=O)c1cc(C(=O)OC(C)C)cc([N+](=O)[O-])c1	0%[201 µM]	x	-5%[201 µM]	x	x	x	x
CCc1ccc(NC(=O)CSc2nc3ccsc3c(=O)n2CCCCCC(=O)O)cc1	-2%	2%	4%	1%	8%	i	x	RECQ1 inh conf=10%;ADP FP counter=7%
